# Test results as given in the supplement of paper PMC6555819.
# Tested on: THRa:RXRa (NR concentration 90 nM, RXRa partner concentration 90 nM)
# Assay: PBM binding z-score (relative to random genomic background probes); higher = stronger binding; sequences stand for … in GC…GCGATTGACAGCGTAGAATGAAGG
# Summary of the method: (§1)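 Custom Agilent 4×180K protein-binding microarrays carried double-stranded probes. Their 34-nt variable regions held direct-repeat seeds, single-nucleotide variants, half-site ablations and random human genomic background sequences. Arrays were incubated 1 h with ligand-free nuclear receptor dimers in PBS pH 7.4, 2% milk, 0.02% Triton X-100, 1 mM DTT, 0.2 mg/mL BSA and 0.4 mg/ml salmon testes DNA. Antibodies against each partner (one per run) detected binding, and scanned fluorescence was regression-normalized. Binding z-scores use random background probes as reference.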
row,Sequence,PBM binding z-score
1,GTACCGAGGTGAATAGGTCGTTGATGAGTAGGCG,2.15
2,ATATGTAGGTTAGCTTGGGTCATTCAGACTAGGC,4.29
3,TCATATAGGTAATACAGGTGAAAGTAGGCATCTA,1.05
4,GCTGCTAGGTCAGGTTGGTCAGCTCACGGGTACG,1.84
5,GCTTGTAGATCAAGGTTCAGAAAGACTAAGCTAA,-0.139
6,CCTCGGAGGACTGAAGGTCAGAGCTGTCCGCTTT,1.66
7,ATCTCTAGGTAAAGATAGTTCAGTCAATGCAAAT,0.889
8,GCGACTGAGGCATCAGCAGGTTACCATAACTTAA,0.371
9,ACTAGTTGGTCAGCTGAGGTCACAGACAATTCGG,4.99
10,AGAATGAGGTTATTAACATCAGGGAATTGCGGTC,2.13
11,CTACCAAGGTGAACAAAGTCGTTGATTACTATTC,1.69
12,CCTACTGGGCCAAGGTCATGGATCAGTCAAAGCA,3.71
13,TCATATACGTAATACAGGTGAAAGTCGGCATCTA,0.75
14,ATCTCTAGGTAACCAAGTTCAGTGAGTGCCGAAC,1.52
15,TCAAGTAGGTTAGTCGGGGCATTCAGCCAACATA,1.26
16,TAGCCTAGGTCATTGGCCCAGTATAGTACGCATC,2.76
17,GCTAGTTGGTCAGTAAAAGTTCACACACCGGTCG,1.46
18,GCTGCTAGGTCAGGTTGGTCCGCTAACGGGTACG,2.36
19,CCTAGTCGGTCAGGAGGTCACACACCGGATATGA,3.37
20,CGTCCAAAGTCAAGGTCAGTGAAAGAGACTCGAA,3.03

row,Sequence,PBM binding z-score
1,CCTCACGGGTCACGAGGTTATAGCACGACGAGCG,3.36
2,TCGAGTAGGTAAGTCGGGGCATTCAGCCAACATA,0.543
3,CGTCCAAGGTGAAGGTCAGTGAAAGAGACTCGAA,2.71
4,TCATATAGCTAAATGCTAGGTGAAAGTCCGATCT,0.577
5,CCTTACGGGTCAAGGATATAGCACGGGTGGTACG,2.38
6,ACTATTAGTTGACTTAGGGTAACCGATACGACGC,2.77
7,CCTTATGGGTCAAGGTTATAGCACGGGTGGTACG,2.22
8,TCATATAGGTAATACATGTGAAAGTCGGCATCTA,0.246
9,AGTCAAAGTTCAGGACGTGGTAACGTAAAGCACG,2.37
10,CCTACTGGGCCAAAGGTCAATGATTCCAATGCTC,3
11,CATCCTAGGTCAGGGCCAGTATAGGAGGAACGTT,2.52
12,ACTGACAGGTGATGAAGGTAACTCAGGCTATCAT,0.769
13,ACAGACAGGTGAGTGAAGATAACTCAGCTGGACG,-0.344
14,ACTATTAGTTGAGACGAGGACAACCGATAGGTTG,3.9
15,TCGAGTAGGTTAGTCGCGGCATTCAGCCAACATA,-0.287
16,CCTACTGGGCCATCAGGTCATTAATATCAACGTT,2.99
17,CCGACTGGTGCAAAGGTTACCATACTCAGTACGA,1.45
18,TTACCAAGGTGAGGTGAGGTCGTTGATCCAACTC,4.41
19,CCGAGTAGGGTATGGGGCATTCAGGCAACGGTGA,0.159
20,CCTGCTAGGTCGATGGTCAGCTAAAGCAGCTCGC,0.103

# Tested on: THRa homodimer (NR concentration 90 nM)
# Assay: as above
# Summary of the method: as §1
row,Sequence,PBM binding z-score
1,GTACCGAGGTGAATAGGTCGTTGATGAGTAGGCG,0.482
2,ATATGTAGGTTAGCTTGGGTCATTCAGACTAGGC,1.36
3,TCATATAGGTAATACAGGTGAAAGTAGGCATCTA,0.429
4,GCTGCTAGGTCAGGTTGGTCAGCTCACGGGTACG,0.901
5,GCTTGTAGATCAAGGTTCAGAAAGACTAAGCTAA,-0.807
6,CCTCGGAGGACTGAAGGTCAGAGCTGTCCGCTTT,-0.417
7,ATCTCTAGGTAAAGATAGTTCAGTCAATGCAAAT,-0.0396
8,GCGACTGAGGCATCAGCAGGTTACCATAACTTAA,-0.148
9,ACTAGTTGGTCAGCTGAGGTCACAGACAATTCGG,5.44
10,AGAATGAGGTTATTAACATCAGGGAATTGCGGTC,0.447
11,CTACCAAGGTGAACAAAGTCGTTGATTACTATTC,0.927
12,CCTACTGGGCCAAGGTCATGGATCAGTCAAAGCA,2.5
13,TCATATACGTAATACAGGTGAAAGTCGGCATCTA,0.27
14,ATCTCTAGGTAACCAAGTTCAGTGAGTGCCGAAC,0.776
15,TCAAGTAGGTTAGTCGGGGCATTCAGCCAACATA,0.656
16,TAGCCTAGGTCATTGGCCCAGTATAGTACGCATC,0.907
17,GCTAGTTGGTCAGTAAAAGTTCACACACCGGTCG,0.436
18,GCTGCTAGGTCAGGTTGGTCCGCTAACGGGTACG,0.57
19,CCTAGTCGGTCAGGAGGTCACACACCGGATATGA,2.55
20,CGTCCAAAGTCAAGGTCAGTGAAAGAGACTCGAA,2.06

row,Sequence,PBM binding z-score
1,CCTCACGGGTCACGAGGTTATAGCACGACGAGCG,1.24
2,TCGAGTAGGTAAGTCGGGGCATTCAGCCAACATA,-0.297
3,CGTCCAAGGTGAAGGTCAGTGAAAGAGACTCGAA,0.956
4,TCATATAGCTAAATGCTAGGTGAAAGTCCGATCT,-0.00445
5,CCTTACGGGTCAAGGATATAGCACGGGTGGTACG,0.293
6,ACTATTAGTTGACTTAGGGTAACCGATACGACGC,1.43
7,CCTTATGGGTCAAGGTTATAGCACGGGTGGTACG,0.64
8,TCATATAGGTAATACATGTGAAAGTCGGCATCTA,-0.0874
9,AGTCAAAGTTCAGGACGTGGTAACGTAAAGCACG,0.614
10,CCTACTGGGCCAAAGGTCAATGATTCCAATGCTC,0.607
11,CATCCTAGGTCAGGGCCAGTATAGGAGGAACGTT,0.878
12,ACTGACAGGTGATGAAGGTAACTCAGGCTATCAT,-0.122
13,ACAGACAGGTGAGTGAAGATAACTCAGCTGGACG,-0.684
14,ACTATTAGTTGAGACGAGGACAACCGATAGGTTG,2.56
15,TCGAGTAGGTTAGTCGCGGCATTCAGCCAACATA,-1.14
16,CCTACTGGGCCATCAGGTCATTAATATCAACGTT,2.9
17,CCGACTGGTGCAAAGGTTACCATACTCAGTACGA,0.0703
18,TTACCAAGGTGAGGTGAGGTCGTTGATCCAACTC,2.84
19,CCGAGTAGGGTATGGGGCATTCAGGCAACGGTGA,0.0739
20,CCTGCTAGGTCGATGGTCAGCTAAAGCAGCTCGC,-0.265
